Our source for the outcome and AC50 values is PubChem BioAssay (EPA / NIEHS).

Several values for one entry are separate records, joined by “and”; a condition that tells them apart may be missing. Equal values may be shown once. Activity calls are given as the source filed them. The calls were made as follows: active = hit-call score of the fitted dose curve at least 0.9, where 1 is the maximum; inactive = score below 0.9.

Read-out in assay [1]: Urokinase-type plasminogen activator receptor (uPAR), PLAUR (gene 5329)
Nature of the assay: BSK_4H_uPAR: BioMAP Diversity Plus: 4H Assay for Urokinase-type plasminogen activator receptor (uPAR) Biomarker Activity (AID 2283030). The settings on record: primary human endothelial cells (HUVEC); actives raise or lower the signal. An outline of the steps: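 Primary human umbilical vein endothelial cells were exposed to chemical for 24 h before cell-surface uPAR was quantified by ELISA. Activity was fitted bidirectionally against the DMSO negative control baseline.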

Read-out in assay [2]: Vascular endothelial growth factor receptor 2 (Homo sapiens) (UniProt P35968)
Nature of the assay: BSK_4H_VEGFRII: BioMAP Diversity Plus: 4H Assay for Vascular endothelial growth factor receptor 2 (VEGFR2) Biomarker Activity (AID 2283031).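 As to AC50: cell-surface VEGFR2 protein level quantified by ELISA.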 The settings on record: primary human endothelial cells (HUVEC); actives raise or lower the signal. A digest of the protocol: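 Primary human umbilical vein endothelial cells in the BioMAP 4H system were dosed with test chemical, and 24 h later VEGFRII was measured by ELISA. Activity was fitted bidirectionally against DMSO as negative control and baseline.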

Read-out in assay [3]: Human Leukocyte Antigen - DR isotype (HLADR), HLA-DRA (gene 3122)
Nature of the assay: BSK_BE3C_HLADR: BioMAP Diversity Plus: BE3C Assay for Human Leukocyte Antigen - DR isotype (HLADR) Biomarker Activity (AID 2283032). The settings on record: primary human bronchial epithelial cells; actives raise or lower the signal. A digest of the protocol:
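Human primary bronchial epithelial cells in the BE3C system were exposed to chemicals for 24 h, after which HLA-DR levels were quantified by ELISA. Activity was fitted bidirectionally, gain or loss of signal, against DMSO as negative control and baseline.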

Read-out in assay [4]: Vascular cell adhesion molecule 1 (VCAM1), VCAM1 (gene 7412)
Nature of the assay: BSK_4H_VCAM1: BioMAP Diversity Plus: 4H Assay for Vascular cell adhesion molecule 1 (VCAM1) Biomarker Activity (AID 2283033).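 As to outcome: cell-surface VCAM-1 protein measured by ELISA.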 The settings on record: primary human endothelial cells (HUVEC); actives raise or lower the signal. An outline of the steps:
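Primary human umbilical vein endothelial cells were exposed to chemicals for 24 h, after which VCAM-1 was quantified by ELISA. Responses were fitted bidirectionally against DMSO as negative control and activity baseline.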

Read-out in assay [5]: Interferon-gamma inducible Protein 10 (IP10), CXCL10 (gene 3627)
Nature of the assay: BSK_BE3C_IP10: BioMAP Diversity Plus: BE3C Assay for Interferon-gamma inducible Protein 10 (IP10) Biomarker Activity (AID 2283034). The settings on record: primary human bronchial epithelial cells; actives raise or lower the signal. A digest of the protocol:
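Human primary bronchial epithelial cells were exposed to chemicals for 24 hours, after which IP-10 levels were measured by ELISA. Data were fitted bidirectionally against DMSO, which served as the negative control and activity baseline.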

Read-out in assay [6]: Monokine induced gamma interferon (MIG), CXCL9 (gene 4283)
Nature of the assay: BSK_BE3C_MIG: BioMAP Diversity Plus: BE3C Assay for Monokine induced gamma interferon (MIG) Biomarker Activity (AID 2283035). The settings on record: primary human bronchial epithelial cells; actives raise or lower the signal. A digest of the protocol: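 Primary human bronchial epithelial cells treated for 24 h; MIG levels measured by ELISA, fitted bidirectionally versus DMSO. Parallel SRB total-protein staining assessed cytotoxicity.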

Read-out in assay [7]: Plasminogen activator inhibitor-1 (PAI1), SERPINE1 (gene 5054)
Nature of the assay: BSK_BE3C_PAI1: BioMAP Diversity Plus: BE3C Assay for Plasminogen activator inhibitor-1 (PAI1) Biomarker Activity (AID 2283037). The settings on record: primary human bronchial epithelial cells; actives raise or lower the signal. A digest of the protocol:
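Human primary bronchial epithelial cells were exposed to chemical for 24 h, then PAI-1 was quantified by ELISA. Activity was fitted bidirectionally relative to the DMSO negative control baseline.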

Read-out in assay [8]: urokinase plasminogen activator (uPA), PLAU (gene 5328)
Nature of the assay: BSK_BE3C_uPA: BioMAP Diversity Plus: BE3C Assay for urokinase plasminogen activator (uPA) Biomarker Activity (AID 2283038).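 As to outcome: uPA protein level quantified by ELISA in cell cultures; uPA read one day after compound addition.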 The settings on record: primary human bronchial epithelial cells; actives raise or lower the signal. An outline of the steps:
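Human primary bronchial epithelial cells were exposed to chemical for 24 h, then uPA levels were measured by ELISA. Responses were fitted bidirectionally against DMSO as negative control and baseline. Parallel SRB staining of total protein gauged overt cytotoxicity.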

Read-out in assay [9]: Urokinase-type plasminogen activator receptor (uPAR), PLAUR (gene 5329)
Nature of the assay: BSK_BE3C_uPAR: BioMAP Diversity Plus: BE3C Assay for Urokinase-type plasminogen activator receptor (uPAR) Biomarker Activity (AID 2283039).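 As to outcome: cells exposed to compound for one day before measurement.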 The settings on record: primary human bronchial epithelial cells; actives raise or lower the signal. A digest of the protocol:
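Primary human bronchial epithelial cells were dosed with chemical and harvested 24 h later; uPAR was quantified by ELISA. Activity was fitted bidirectionally against DMSO as negative control and baseline.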

For the compound `C=C(C)C(=O)OCCC(F)(F)C(F)(F)C(F)(F)C(F)(F)C(F)(C(F)(F)F)C(F)(F)F`, the outcome in assay [1], in assay [2], in assay [3], in assay [4], in assay [5] and in assay [6] was inactive. Further, the outcome in [7], in [8] and in assay [9] was inactive.
For `FC(F)(F)C(F)(F)C(F)(F)C(F)(F)C(F)(F)C(F)(F)CCS`, the outcome in assay [1], in [2], in assay [3], in assay [4], in assay [5] and in assay [6] was inactive. Besides, the result in assay [7], in assay [8] and in [9] was inactive.
By AC50 is commonly meant the midpoint of the concentration-response curve, whichever way the signal moves. Take `O=C(O)C(F)(F)C(F)(F)C(F)(F)C(F)(F)C(F)(F)C(F)(F)C(F)(F)C(F)(F)C(F)(F)C(F)F`: the result in [1] and in assay [2] was inactive. The AC50 in assay [3] was 10.5 µM (active); in assay [4], 47.8 µM (active) and 55.4 µM (active); in assay [5], 8.14 µM (active) and 8.37 µM (active); in [6] it was 15 µM (active) and 14.9 µM (active); in assay [7], 14 µM (active) and 12.1 µM (active); in [8], 16.5 µM (active) and 10.6 µM (active). Also, the concentration at half-maximal activity (AC50) in assay [9] is 15.7 µM (active) and 16.7 µM (active).
In the case of `C=CC(=O)OCC(F)(F)C(F)(F)C(F)(F)C(F)(F)C(F)(F)C(F)(F)C(F)(F)F`, the outcome in [1], in [2], in assay [3], in assay [4], in assay [5] and in assay [6] was inactive. The outcome in assay [7], in assay [8] and in [9] was inactive.
As to `FC(F)(F)C(F)(F)C(F)(F)C(F)(F)C(F)(F)CCI`, the result in [1], in assay [2], in assay [3], in assay [4], in assay [5] and in [6] was inactive. The result in [7], in [8] and in [9] was inactive.
Turning to `CCCCCCCCC(F)(F)C(F)(F)C(F)(F)C(F)(F)C(F)(F)C(F)(F)F`, the result in assay [1], in assay [2], in [3], in [4], in assay [5] and in [6] was inactive. Besides, the outcome in [7], in [8] and in [9] was inactive.
For the compound `O=S(=O)(OCCOC(F)(F)F)C(F)(F)F`, the outcome in assay [1], in [2], in assay [3], in [4], in assay [5] and in assay [6] was inactive. Moreover, the result in [7], in [8] and in [9] was inactive.
As to `COC(=O)CCC(F)(F)C(F)(F)C(F)(F)C(F)(F)F`, the outcome in assay [1], in [2], in assay [3], in assay [4], in [5] and in assay [6] was inactive. Besides, the result in assay [7], in assay [8] and in [9] was inactive.
Take `FC1CC(F)(F)C(F)(F)C1(F)F` (stereo unspecified): the outcome in assay [1], in assay [2], in assay [3], in assay [4], in assay [5] and in [6] was inactive. The result in [7], in assay [8] and in assay [9] was inactive.
With `OCCCC(F)(F)C(F)(F)C(F)(F)C(F)(F)C(F)(F)C(F)(F)C(F)(F)F`, the AC50 in assay [1] was 51.2 µM (active) and 47.3 µM (active); in assay [2], 44.6 µM (active) and 45.4 µM (active); in assay [3], 50.4 µM (active) and 45.9 µM (active); in [4], 46.4 µM (active) and 48.6 µM (active); in [5] it was 47.6 µM (active) and 46.4 µM (active); in assay [6] it was 49.6 µM (active) and 55.7 µM (active). For the same compound, the AC50 in assay [7] is 47.1 µM (active) and 30 µM (active); in assay [8] it was 46.5 µM (active) and 47.5 µM (active); in assay [9] it was 52.4 µM (active) and 47.2 µM (active).
Take `C=C(C)C(=O)OCC(F)(F)C(F)(F)C(F)(F)C(F)(F)C(F)(F)C(F)(F)C(F)(F)F`: the result in [1], in assay [2], in assay [3], in [4], in assay [5] and in assay [6] was inactive. In addition, the outcome in assay [7], in assay [8] and in assay [9] was inactive.
For `C=CC(F)(F)C(F)(F)C(F)(F)C(F)(F)C(F)(F)C(F)(F)C(F)(F)C(F)(F)C=C`, the result in assay [1], in assay [2], in assay [3], in [4], in [5] and in assay [6] was inactive. In addition, the result in [7], in assay [8] and in assay [9] was inactive.
With `O=C(O)C(F)(OC(F)(F)C(F)(OC(F)(F)C(F)(OC(F)(F)C(F)(F)C(F)(F)F)C(F)(F)F)C(F)(F)F)C(F)(F)F` (stereo unspecified), the result in assay [1], in assay [2], in [3], in assay [4], in [5] and in [6] was inactive. Moreover, the result in [7], in [8] and in assay [9] was inactive.
Consider `CC(C)(C)C(=O)CC(=O)C(F)(F)C(F)(F)C(F)(F)F`, for which the result in [1], in assay [2], in assay [3], in assay [4], in assay [5] and in assay [6] was inactive. In addition, the result in assay [7], in assay [8] and in assay [9] was inactive.
Regarding `C=CC(F)(F)C(F)(F)C(F)(F)C(F)(F)C(F)(F)C(F)(F)C(F)(F)C(F)(F)F`, the outcome in [1], in assay [2], in assay [3], in assay [4], in [5] and in assay [6] was inactive. Moreover, the outcome in assay [7], in assay [8] and in assay [9] was inactive.
With `O=C(O)C(F)(F)C(F)(F)C(F)(F)F`, the outcome in assay [1], in assay [2], in [3], in [4], in [5] and in [6] was inactive. The result in assay [7], in [8] and in assay [9] was inactive.
Regarding `FC(F)(F)C(F)(F)C(F)(F)C(F)(F)C(F)(F)C(F)(F)C(F)(F)C(F)(F)CCS`, the result in [1], in assay [2], in assay [3], in assay [4], in assay [5] and in [6] was inactive. Further, the outcome in [7], in [8] and in [9] was inactive.
In the case of `FC(F)(F)C(F)(F)CNCC(F)(F)C(F)(F)F`, the outcome in assay [1], in assay [2], in assay [3], in assay [4], in assay [5] and in assay [6] was inactive. Besides, the outcome in [7], in [8] and in [9] was inactive.
Consider `FC(F)(F)C(F)(F)C(F)(F)C(F)(F)C(F)(F)C(F)(F)C(F)(F)C(F)(F)F`, for which the result in assay [1], in assay [2], in assay [3], in assay [4], in [5] and in assay [6] was inactive. For the same compound, the result in assay [7], in assay [8] and in assay [9] was inactive.
